For 36 targets, log2 fold change results are on record in the supplement of paper PMC10849652.

Targets with a hit are over-represented here; the source holds about 7,900 in all. About 0.6% of all pairs of compound and target were hits.

UniProt Q9ULX6, sequence (Q9ULX6 whole entry, looked up): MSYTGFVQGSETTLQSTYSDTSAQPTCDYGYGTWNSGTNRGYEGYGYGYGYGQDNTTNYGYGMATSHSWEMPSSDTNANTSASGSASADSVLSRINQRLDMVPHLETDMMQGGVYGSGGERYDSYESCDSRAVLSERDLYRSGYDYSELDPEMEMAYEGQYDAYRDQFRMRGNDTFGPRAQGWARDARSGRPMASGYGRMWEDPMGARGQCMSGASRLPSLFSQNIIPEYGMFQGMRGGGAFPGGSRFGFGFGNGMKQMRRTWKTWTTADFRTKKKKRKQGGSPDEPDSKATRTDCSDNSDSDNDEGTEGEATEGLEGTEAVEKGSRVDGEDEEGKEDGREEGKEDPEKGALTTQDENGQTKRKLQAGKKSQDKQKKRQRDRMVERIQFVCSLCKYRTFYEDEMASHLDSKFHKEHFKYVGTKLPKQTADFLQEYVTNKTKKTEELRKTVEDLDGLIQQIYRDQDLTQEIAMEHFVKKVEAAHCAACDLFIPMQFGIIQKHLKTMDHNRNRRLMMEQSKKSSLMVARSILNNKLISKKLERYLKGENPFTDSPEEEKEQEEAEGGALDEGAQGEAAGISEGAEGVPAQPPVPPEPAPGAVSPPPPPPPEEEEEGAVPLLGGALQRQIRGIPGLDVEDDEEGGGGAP
UniProt P54252, sequence (P54252 whole entry, looked up): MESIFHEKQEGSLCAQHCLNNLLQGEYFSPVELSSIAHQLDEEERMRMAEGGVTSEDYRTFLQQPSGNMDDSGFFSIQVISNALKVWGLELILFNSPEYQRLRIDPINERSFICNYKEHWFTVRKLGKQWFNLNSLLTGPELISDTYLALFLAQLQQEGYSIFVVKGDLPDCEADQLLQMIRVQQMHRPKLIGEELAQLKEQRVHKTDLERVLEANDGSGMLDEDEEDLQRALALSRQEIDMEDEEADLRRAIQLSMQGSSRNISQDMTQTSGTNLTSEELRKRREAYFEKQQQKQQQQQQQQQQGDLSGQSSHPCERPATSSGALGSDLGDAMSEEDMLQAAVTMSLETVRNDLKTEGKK
UniProt Q8N6S5, sequence (Q8N6S5 whole entry, looked up): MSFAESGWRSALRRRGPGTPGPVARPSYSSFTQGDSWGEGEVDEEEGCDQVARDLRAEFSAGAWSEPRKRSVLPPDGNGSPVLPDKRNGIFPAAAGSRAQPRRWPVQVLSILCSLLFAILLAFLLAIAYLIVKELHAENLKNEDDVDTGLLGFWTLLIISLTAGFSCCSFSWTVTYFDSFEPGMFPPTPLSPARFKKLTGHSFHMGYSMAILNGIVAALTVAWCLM
UniProt Q9UBL3, sequence (Q9UBL3 whole entry, looked up): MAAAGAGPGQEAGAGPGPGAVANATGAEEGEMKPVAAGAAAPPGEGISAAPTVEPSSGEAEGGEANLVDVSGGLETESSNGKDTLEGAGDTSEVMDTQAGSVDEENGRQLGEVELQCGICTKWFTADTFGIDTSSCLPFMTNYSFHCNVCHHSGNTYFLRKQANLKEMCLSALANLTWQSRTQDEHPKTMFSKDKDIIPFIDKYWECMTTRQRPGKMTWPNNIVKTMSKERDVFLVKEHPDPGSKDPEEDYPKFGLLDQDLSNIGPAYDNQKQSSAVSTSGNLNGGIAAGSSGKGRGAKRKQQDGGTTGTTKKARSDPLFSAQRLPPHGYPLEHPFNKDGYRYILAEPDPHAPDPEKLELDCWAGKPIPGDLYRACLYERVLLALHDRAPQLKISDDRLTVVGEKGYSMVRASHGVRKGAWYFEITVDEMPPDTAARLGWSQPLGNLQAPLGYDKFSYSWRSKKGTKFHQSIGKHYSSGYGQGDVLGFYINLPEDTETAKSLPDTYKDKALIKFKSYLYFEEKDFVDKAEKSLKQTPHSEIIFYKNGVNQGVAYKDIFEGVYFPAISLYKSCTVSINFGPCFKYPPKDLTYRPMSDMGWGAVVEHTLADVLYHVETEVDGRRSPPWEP
UniProt O15254, sequence (O15254 whole entry, looked up): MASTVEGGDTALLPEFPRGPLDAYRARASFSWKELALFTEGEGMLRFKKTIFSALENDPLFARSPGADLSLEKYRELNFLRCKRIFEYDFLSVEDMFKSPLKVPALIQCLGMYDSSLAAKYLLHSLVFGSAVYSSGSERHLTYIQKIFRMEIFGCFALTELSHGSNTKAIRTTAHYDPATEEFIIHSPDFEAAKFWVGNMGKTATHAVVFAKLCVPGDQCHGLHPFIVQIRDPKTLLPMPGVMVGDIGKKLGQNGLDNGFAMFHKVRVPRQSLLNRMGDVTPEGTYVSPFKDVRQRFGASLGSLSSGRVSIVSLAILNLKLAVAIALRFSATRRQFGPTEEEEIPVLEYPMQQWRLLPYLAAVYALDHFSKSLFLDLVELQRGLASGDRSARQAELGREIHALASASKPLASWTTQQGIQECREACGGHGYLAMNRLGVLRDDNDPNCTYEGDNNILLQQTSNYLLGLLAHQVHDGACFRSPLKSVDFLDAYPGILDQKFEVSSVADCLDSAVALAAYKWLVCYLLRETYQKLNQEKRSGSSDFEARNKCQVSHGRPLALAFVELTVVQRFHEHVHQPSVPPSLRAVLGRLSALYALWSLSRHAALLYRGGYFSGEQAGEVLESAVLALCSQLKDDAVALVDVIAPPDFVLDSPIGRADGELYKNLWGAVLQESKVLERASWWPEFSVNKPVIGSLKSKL
UniProt Q9UQB8, sequence (Q9UQB8 whole entry, looked up): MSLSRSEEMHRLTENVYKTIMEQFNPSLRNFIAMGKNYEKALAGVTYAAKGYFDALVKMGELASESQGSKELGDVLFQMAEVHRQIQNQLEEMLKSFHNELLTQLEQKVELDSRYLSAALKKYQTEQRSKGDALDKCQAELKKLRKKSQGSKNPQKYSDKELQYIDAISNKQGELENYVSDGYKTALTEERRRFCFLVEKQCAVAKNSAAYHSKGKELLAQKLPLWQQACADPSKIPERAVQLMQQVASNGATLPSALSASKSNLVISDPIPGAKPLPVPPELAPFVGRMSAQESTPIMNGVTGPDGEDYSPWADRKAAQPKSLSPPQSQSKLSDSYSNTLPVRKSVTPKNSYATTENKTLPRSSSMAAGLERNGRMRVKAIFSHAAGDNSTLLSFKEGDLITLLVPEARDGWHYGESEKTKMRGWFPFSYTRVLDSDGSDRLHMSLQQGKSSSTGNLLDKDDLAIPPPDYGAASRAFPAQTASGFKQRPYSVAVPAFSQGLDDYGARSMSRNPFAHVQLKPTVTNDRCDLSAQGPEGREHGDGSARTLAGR
UniProt P42330, sequence (P42330 whole entry, looked up): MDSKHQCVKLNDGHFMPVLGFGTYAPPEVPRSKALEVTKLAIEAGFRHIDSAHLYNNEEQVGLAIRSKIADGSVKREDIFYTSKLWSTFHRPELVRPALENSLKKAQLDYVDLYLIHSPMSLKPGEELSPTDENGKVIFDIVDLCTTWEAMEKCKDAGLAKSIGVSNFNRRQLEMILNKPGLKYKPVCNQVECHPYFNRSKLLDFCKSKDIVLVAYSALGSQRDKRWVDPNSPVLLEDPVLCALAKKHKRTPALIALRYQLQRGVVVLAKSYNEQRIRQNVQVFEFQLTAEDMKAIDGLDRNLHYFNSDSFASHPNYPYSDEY
UniProt P11117, sequence (P11117 whole entry, looked up): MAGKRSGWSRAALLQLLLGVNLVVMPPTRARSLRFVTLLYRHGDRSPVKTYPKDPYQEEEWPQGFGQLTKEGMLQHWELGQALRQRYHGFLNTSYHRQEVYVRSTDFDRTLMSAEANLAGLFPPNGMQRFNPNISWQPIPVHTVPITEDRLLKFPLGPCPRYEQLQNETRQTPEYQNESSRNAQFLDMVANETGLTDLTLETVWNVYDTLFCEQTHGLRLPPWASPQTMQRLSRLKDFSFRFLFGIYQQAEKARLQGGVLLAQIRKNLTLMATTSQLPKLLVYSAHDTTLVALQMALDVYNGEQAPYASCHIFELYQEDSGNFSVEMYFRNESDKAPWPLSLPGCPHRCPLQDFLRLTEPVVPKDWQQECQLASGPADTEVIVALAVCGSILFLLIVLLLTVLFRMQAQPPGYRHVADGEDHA
UniProt P25440, sequence (P25440 whole entry, looked up): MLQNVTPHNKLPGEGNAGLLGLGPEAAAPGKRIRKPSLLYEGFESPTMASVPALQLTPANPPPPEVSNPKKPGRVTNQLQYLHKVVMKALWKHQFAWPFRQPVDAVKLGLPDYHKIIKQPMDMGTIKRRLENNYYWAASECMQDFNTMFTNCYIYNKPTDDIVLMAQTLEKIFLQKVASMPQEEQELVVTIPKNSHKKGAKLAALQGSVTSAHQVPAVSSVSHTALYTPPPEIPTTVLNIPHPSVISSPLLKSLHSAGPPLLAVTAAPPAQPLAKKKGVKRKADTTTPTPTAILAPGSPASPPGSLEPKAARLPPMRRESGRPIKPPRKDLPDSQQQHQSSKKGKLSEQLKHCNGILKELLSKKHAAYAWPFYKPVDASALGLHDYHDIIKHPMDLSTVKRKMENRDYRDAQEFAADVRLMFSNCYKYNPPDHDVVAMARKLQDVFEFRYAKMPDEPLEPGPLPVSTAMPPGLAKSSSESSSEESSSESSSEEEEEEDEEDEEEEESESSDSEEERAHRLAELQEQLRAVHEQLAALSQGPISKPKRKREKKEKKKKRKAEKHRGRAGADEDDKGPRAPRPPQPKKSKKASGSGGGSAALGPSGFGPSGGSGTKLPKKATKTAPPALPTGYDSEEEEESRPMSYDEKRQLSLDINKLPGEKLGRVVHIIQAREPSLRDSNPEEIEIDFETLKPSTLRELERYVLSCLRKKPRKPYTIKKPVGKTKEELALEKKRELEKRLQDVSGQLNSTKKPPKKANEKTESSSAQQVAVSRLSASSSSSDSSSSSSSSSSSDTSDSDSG
UniProt P36405, sequence (P36405 whole entry, looked up): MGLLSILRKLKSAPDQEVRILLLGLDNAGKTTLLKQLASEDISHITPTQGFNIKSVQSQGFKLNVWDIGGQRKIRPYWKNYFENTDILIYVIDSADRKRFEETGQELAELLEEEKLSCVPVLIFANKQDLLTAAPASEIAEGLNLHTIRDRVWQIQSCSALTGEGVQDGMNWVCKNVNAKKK
UniProt Q9UII2, sequence (Q9UII2 whole entry, looked up): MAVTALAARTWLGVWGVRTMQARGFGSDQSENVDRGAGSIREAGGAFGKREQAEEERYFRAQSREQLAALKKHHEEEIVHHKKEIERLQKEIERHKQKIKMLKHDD

Compound in the first test: CC1=C2C(=CC=C1)N=C(N(C2=O)C3=CC=CC=C3C)CN4C=NC5=C(N=CN=C54)N
The experiment in a line: log2 fold change, soluble protein after heating vs DMSO (PISA); higher = thermal stabilisation; K562 cells, 10 uM, 30 min; active = over 0.2 and 3.5 SD of the protein, either way, in both replicates (recomputed). The gist of the method: (§1)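 Values are thermal stability changes relative to control samples and are taken from duplicates. They are stated as log2 fold changes. Before quantification by TMTpro 16plex LC-MS/MS with equalised channel sums, K562 cells at 2×10^6 cells/mL were treated with 10 μM compound for 30 min, heated in aliquots for 3 min across 48°C-58°C, pooled, extracted in PBS with 0.5% NP-40 at 4°C, and centrifuged at 21,000xg for 90 min to give the soluble supernatant.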
Regarding ARL6IP6 (UniProt Q8N6S5), the log2 fold change was 0.08 (inactive).
BRD2 isoform 2 (UniProt P25440): the log2 fold change is 0.092 (inactive).
Same read-out and setting: with ASH2L (UniProt Q9UBL3) the figure was 0.081 (inactive); with ATXN3 isoform 1 (UniProt P54252), 0.118 (inactive).
As for ADD3 (UniProt Q9UEY8), the log2 fold change was 0.023 (inactive).
Still for that read-out and setting: as for AKR1C3 (UniProt P42330), the figure is 0.132 (inactive); as for ACP2 (UniProt P11117), 0.008 (inactive); as for ACOX3 (UniProt O15254), -0.185 (inactive).
As for ARL3 (UniProt P36405), the log2 fold change is 0.038 (inactive).
Still for that read-out and setting: as for AKAP8L (UniProt Q9ULX6), the figure is 0.054 (inactive).
For BAIAP2 (UniProt Q9UQB8), the log2 fold change was 0.072 (inactive).
Same read-out and setting: with ARFGEF1 (UniProt Q9Y6D6) the figure was 0.014 (inactive); with ARFIP1 (UniProt P53367), 0.051 (inactive).

Compound in the next test: Cc1sc2c(c1C)C(c1ccc(Cl)cc1)=N[C@@H](CC(=O)OC(C)(C)C)c1nnc(C)n1-2
Described as above. In short, it runs like this: as §1
On to ARL6IP4 (UniProt Q66PJ3), for which the log2 fold change was -0.016 (inactive).
On to ATP7B (UniProt P35670), for which the log2 fold change is 0.022 (inactive).
Still for that read-out and setting: as for B4GALT1 (UniProt P15291), the figure is -0.022 (inactive); as for ARL2BP (UniProt Q9Y2Y0), 0.069 (inactive); as for ASS1 (UniProt P00966), -0.141 (inactive).
Same read-out and setting: as for ATAD1 (UniProt Q8NBU5), the figure is -0.027 (inactive); as for ACAP2 (UniProt Q15057), 0.01 (inactive); as for ATG4B isoform 2 (UniProt Q9Y4P1), 0.188 (inactive).
In the case of ATL2 (UniProt Q8NHH9), the log2 fold change is -0.012 (inactive).
Still for that read-out and setting: as for ATP6V1H (UniProt Q9UI12), the figure is -0.019 (inactive); as for AGPAT5 (UniProt Q9NUQ2), -0.008 (inactive).
The same measure, in the same setting: with ABHD16A (UniProt O95870) the figure was 0.066 (inactive).
As for BTAF1 (UniProt O14981), the log2 fold change is 0.005 (inactive).
Same read-out and setting: with ARHGAP1 (UniProt Q07960) the figure was -0.005 (inactive); with ATP9B (UniProt O43861), -0.048 (inactive).
For the target ATP5IF1 (UniProt Q9UII2), the log2 fold change was -0.013 (inactive).
Same read-out and setting: as for ARMC10 (UniProt Q8N2F6), the figure is 0.012 (inactive); as for ANAPC2 (UniProt Q9UJX6), 0.017 (inactive).
Same read-out and setting: with ATP11A (UniProt P98196) the figure was -0.034 (inactive); with ALG14 (UniProt Q96F25), 0.051 (inactive); with ACP1 isoform 2 (UniProt P24666), 0.028 (inactive).
The same measure, in the same setting: with ACIN1 (UniProt Q9UKV3) the figure was 0.023 (inactive); with ALDH1B1 (UniProt P30837), -0.047 (inactive).
As to ARL6IP6 (UniProt Q8N6S5), the log2 fold change is 0.164 (inactive).
In the case of BRD2 isoform 2 (UniProt P25440), the log2 fold change was 2.33 (active).
On the same count and under the same terms, as for ASH2L (UniProt Q9UBL3), the figure is -0.031 (inactive); as for ATXN3 isoform 1 (UniProt P54252), -0.068 (inactive); as for ADD3 (UniProt Q9UEY8), -0.002 (inactive).
On the same count and under the same terms, with AKR1C3 (UniProt P42330) the figure was -0.038 (inactive); with ACP2 (UniProt P11117), -0.023 (inactive).
On the same count and under the same terms, with ACOX3 (UniProt O15254) the figure was 0.131 (inactive); with ARL3 (UniProt P36405), -0.06 (inactive); with AKAP8L (UniProt Q9ULX6), -0.047 (inactive).
As to BAIAP2 (UniProt Q9UQB8), the log2 fold change was 0.014 (inactive).
On to ARFGEF1 (UniProt Q9Y6D6), for which the log2 fold change is -0.063 (inactive).
For the target ARFIP1 (UniProt P53367), the log2 fold change was -0.065 (inactive).
